Assays:
Assay in all cases: HT-SELEX; 20 mM HEPES pH 7, 140 mM KCl, 5 mM NaCl, 1 mM K2HPO4, 2 mM MgSO4, 100 uM EGTA, ZnSO4, 0.1% Tween20; room temperature, 1 h; high values mean tight binding
Details in all cases: protein: ivt; tags: eGFP (N-terminal); dsDNA, one strand shown
[1] = target: ZNF721 full-length (Homo sapiens, UniProt Q8TF20-2 1-923)
Method in brief: (§1)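 Tagged transcription factor, expressed in HEK293 lysate or cell-free extract as a full-length protein or DNA-binding-domain fragment, was held on beads. It bound a randomized 40-base DNA library during 1 h at room temperature in low-stringency HEPES/KCl buffer with Tween20. Eluted DNA went through successive PCR cycles and Illumina sequencing of ~3 million 60 bp reads per sample. A higher relative k-mer count in the selected reads denotes tighter binding.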

[2] = target: ZNF721 DBD1 (Homo sapiens, UniProt Q8TF20-2 29-461)
Sequence of ZNF721 DBD1 (Q8TF20 17-449): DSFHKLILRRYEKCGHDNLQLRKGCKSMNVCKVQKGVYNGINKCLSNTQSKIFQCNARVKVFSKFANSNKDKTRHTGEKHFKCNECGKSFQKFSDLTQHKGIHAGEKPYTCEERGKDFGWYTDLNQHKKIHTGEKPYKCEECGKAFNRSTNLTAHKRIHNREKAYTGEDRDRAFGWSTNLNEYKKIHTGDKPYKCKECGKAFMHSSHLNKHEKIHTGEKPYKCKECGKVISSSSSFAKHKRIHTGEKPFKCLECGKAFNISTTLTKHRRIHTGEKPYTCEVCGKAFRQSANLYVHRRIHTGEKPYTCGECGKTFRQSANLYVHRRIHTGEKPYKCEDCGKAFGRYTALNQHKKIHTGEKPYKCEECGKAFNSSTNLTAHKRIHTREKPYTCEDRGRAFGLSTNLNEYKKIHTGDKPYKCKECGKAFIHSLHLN
Method in brief: as §1

[3] = target: ZNF721 DBD2 (Homo sapiens, UniProt Q8TF20-2 395-923)
Sequence of ZNF721 DBD2 (Q8TF20 383-911): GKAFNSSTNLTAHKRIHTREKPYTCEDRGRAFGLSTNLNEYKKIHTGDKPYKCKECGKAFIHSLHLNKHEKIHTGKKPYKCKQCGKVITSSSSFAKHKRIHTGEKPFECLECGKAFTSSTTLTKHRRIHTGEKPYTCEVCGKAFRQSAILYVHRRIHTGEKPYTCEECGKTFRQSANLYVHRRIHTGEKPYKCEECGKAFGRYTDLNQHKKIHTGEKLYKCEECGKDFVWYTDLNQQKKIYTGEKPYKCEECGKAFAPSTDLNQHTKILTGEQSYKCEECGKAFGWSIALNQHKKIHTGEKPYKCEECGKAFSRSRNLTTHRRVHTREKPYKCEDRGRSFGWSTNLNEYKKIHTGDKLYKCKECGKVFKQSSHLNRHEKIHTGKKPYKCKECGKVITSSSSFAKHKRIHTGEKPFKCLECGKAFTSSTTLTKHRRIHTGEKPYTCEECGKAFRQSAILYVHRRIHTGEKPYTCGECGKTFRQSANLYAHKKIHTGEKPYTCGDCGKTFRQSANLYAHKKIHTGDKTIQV
Method in brief: as §1

Sequence of ZNF721 full-length (Q8TF20 other isoform, or with tags, fused parts or gaps): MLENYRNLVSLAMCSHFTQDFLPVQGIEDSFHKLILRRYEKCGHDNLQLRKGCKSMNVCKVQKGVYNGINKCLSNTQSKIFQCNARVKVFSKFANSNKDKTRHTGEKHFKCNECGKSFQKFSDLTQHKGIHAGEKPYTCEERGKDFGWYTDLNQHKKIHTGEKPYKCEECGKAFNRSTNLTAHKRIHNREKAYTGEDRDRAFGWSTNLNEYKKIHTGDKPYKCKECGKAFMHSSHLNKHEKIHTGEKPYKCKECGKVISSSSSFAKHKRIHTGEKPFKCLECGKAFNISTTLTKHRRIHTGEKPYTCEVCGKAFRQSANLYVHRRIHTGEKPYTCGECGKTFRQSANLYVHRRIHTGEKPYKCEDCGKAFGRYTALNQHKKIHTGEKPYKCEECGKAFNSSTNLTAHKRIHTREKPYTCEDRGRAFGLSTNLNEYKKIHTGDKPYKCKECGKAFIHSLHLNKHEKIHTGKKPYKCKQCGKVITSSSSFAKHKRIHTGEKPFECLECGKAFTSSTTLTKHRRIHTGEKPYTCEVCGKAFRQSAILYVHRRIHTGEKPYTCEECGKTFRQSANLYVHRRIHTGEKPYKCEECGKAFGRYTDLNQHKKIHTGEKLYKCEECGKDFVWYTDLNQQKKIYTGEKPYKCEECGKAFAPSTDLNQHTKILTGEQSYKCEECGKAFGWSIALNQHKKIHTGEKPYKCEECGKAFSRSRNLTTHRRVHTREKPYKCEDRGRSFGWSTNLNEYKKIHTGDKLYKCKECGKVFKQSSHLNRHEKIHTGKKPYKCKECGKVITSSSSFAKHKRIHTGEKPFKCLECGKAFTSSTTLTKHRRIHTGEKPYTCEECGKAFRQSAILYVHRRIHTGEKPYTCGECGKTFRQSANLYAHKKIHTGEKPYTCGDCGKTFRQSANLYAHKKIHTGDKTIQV

Sequence | binding signal [1] [relative 10-mer count] | binding signal [2] [relative 10-mer count] | binding signal [3] [relative 10-mer count]
CACCCGCCCC | 0.188 | 0.0066 | 0.00108
CACCCCCACC | 0.308 | 0.0129 | 0.0102
AAAAGCTGCC | 0.103 | 0.0372 | 0.00108
CGCCCCCCAC | 0.156 | 0.00679 | 0.00407
CAAAAAAAAA | 0.226 | 0.0215 | 0.0886
CGCCCACCCA | 0.147 | 0.00449 | 0.00216
CCTGCCCCCC | 0.103 | 0.00454 | 0.00132
CTCCCCCGCC | 0.118 | 0.0056 | 0.00216
CTACCCCCCC | 0.105 | 0.00427 | 0.00312
CCCCCACTCC | 0.14 | 0.00665 | 0.00288
CACCACCCTC | 0.111 | 0.00537 | 0.00419
AAGCAGTACC | 0.153 | 0.0727 | 0.0326
GCCCCCACCC | 0.19 | 0.0083 | 0.00407
CTCCCCGCCC | 0.131 | 0.00583 | 0.00372
CCGCGCCCCC | 0.115 | 0.00427 | 0.0018
CACCACACCC | 0.12 | 0.00486 | 0.00336
CACCCCACCG | 0.124 | 0.00459 | 0.00372
CCACCCCCAC | 0.326 | 0.0121 | 0.00515
CCCCCCCACA | 0.124 | 0.00491 | 0.00743
AGGGCGGGGG | 0.14 | 0.0056 | 0.00276
CCCCTCCTCC | 0.154 | 0.00794 | 0.00515
CTTTTTTTTC | 0.171 | 0.0293 | 0.0669
CCCTCCCCTC | 0.142 | 0.00679 | 0.0129
GGGCGGGGGA | 0.122 | 0.00482 | 0.00216
CCCTACCCCC | 0.153 | 0.0083 | 0.00587
CCCCTACCCC | 0.199 | 0.00954 | 0.00384
AAAAAAAACA | 0.37 | 0.00592 | 0.252

— PMC13541613, “GHT-SELEX demonstrates unexpectedly high intrinsic sequence specificity and complex DNA binding of many human transcription factors”
